A selection: hits, their analogues and other compounds. The true share with any hit is near 12%.
HP1b chromo inh: HTS for Inhibitors of HP1-beta Chromodomain Interactions with Methylated Histone Tails. AID 540317, 2011. AlphaScreen HP1-beta / biotin-H3K9me3 peptide binding. Potency, µM (highest dose often 114 µM), for inactives: top-dose activity change, negative = inhibition, hits mostly inhibitors. Chromobox protein homolog 1 (Homo sapiens), P83916. 390,000 compounds, 0.56% hits; further: potency means the concentration at half of the fitted maximal effect; nearly all actives have a fitted effect of over 70% in size
Target sequence (P83916 whole entry, looked up): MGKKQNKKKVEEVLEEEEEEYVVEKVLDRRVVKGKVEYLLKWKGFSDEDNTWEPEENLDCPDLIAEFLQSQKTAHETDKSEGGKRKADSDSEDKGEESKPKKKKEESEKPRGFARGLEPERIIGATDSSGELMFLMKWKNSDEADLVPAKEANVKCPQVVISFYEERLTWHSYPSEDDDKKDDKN
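HP1-beta protein (50 nM final) preincubated 30 min at room temperature with biotinylated H3(1-18)K9me3 peptide (50 nM) in PBS pH 7.4, 0.01% Tween-20, then compound added for 30 min. AlphaScreen streptavidin donor/nickel chelate acceptor beads (10 ug/mL final), 30 min dark, luminescence read.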
JMJD2A Tudor: qHTS Assay for Inhibitors of JMJD2A-Tudor Domain | Potency, µM (titrated, usually from 114 µM), inactives show top-dose activity change, negative = inhibition, most hits filed as inhibitors | AlphaScreen JMJD2A-Tudor / H3K4me3 peptide binding | 390,000 compounds, 4.4% hits | AID 504339, 2011 | Lysine-specific demethylase 4A (Homo sapiens), O75164; further: potency means the concentration at half of the fitted maximal effect; on the % scale 0 is the no-effect control and ±100 the full control effect; nearly all actives have a fitted effect of over 50% in size
L3MBTL1 inh-1: qHTS Assay for the Inhibitors of L3MBTL1; AlphaScreen L3MBTL1–H3K9me1 peptide binding; Potency, µM (titrated, usually from 57.1 µM), for inactives: at the top dose activity, negative = inhibition, usual class: inhibitors; AID 485360, 2010; 230,000 compounds, 0.66% hits; further: potency means the concentration at half of the fitted maximal effect; on the % scale 0 is the no-effect control and ±100 the full control effect; nearly all actives have a fitted effect of over 60% in size
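AlphaScreen assay: L3MBTL1 (50 nM final) was preincubated 30 min at room temperature with biotinylated H3(1-15)K9me1 peptide (75 nM final), then 30 min with library compounds; streptavidin donor and nickel chelate acceptor beads (10 ug/mL final) added, 30 min dark.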
Sfp inh: qHTS Assay for Inhibitors of Bacillus subtilis Sfp phosphopantetheinyl transferase (PPTase) | 4'-phosphopantetheinyl transferase ffp (Bacillus subtilis), Q9F4F7 | Biochemical Sfp PPTase activity, qHTS | Potency, µM, for the others: largest response in the series, negative = inhibition, hits mostly inhibitors | 310,000 compounds, 3.5% hits;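 further: the enzyme is Sfp with the accession as filed and its product quenches rhodamine fluorescence; potency means the concentration at half of the fitted maximal effect; 0% = enzyme reaction without inhibitor and -100% = no enzyme wells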
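After 15 min at room temperature with compound, 15 nM Sfp received 5 uM rhodamine-CoA plus 12.5 uM BHQ-2-ybbR (50 mM Hepes pH 7.6, 10 mM MgCl2). Rate came from the fluorescence difference over 30 min, ex 525/em 598 nm.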
G9a inh-1: qHTS Assay for Inhibitors of Histone Lysine Methyltransferase G9a. G9a H3K9 monomethylation, AlphaScreen, 2 h. AID 504332, 2011. Potency, µM (highest dose often 102 µM), without a hit: top-dose activity, negative = inhibition, usual class: inhibitors. 350,000 compounds, 8.8% hits. Histone-lysine N-methyltransferase EHMT2 (Homo sapiens), Q96KQ7; further: potency means the concentration at half of the fitted maximal effect; on the % scale 0 is the no-effect control and ±100 the full control effect; nearly all actives have a fitted effect of over 75% in size
Target sequence (Q96KQ7 913-1193 limits assumed): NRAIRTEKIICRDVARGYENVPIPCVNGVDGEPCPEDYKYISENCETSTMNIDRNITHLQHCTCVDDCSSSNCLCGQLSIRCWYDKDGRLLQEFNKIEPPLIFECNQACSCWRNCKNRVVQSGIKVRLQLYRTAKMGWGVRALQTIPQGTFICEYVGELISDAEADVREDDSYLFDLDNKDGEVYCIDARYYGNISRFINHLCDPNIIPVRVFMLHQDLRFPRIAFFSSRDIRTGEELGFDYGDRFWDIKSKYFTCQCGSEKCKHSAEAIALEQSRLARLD
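G9a (20 nM) preincubated 15 min RT with compounds, then 500 nM biotinylated H3K9 peptide and 20 uM SAM added; 2 h RT reaction. Monomethyl-H3K9 product detected by AlphaScreen with anti-H3K9me1 antibody, streptavidin donor and anti-rabbit IgG acceptor beads.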
BAZ2B block: qHTS Assay for Inhibitors of BAZ2B; 360,000 compounds, 4.4% hits; Potency, µM (highest dose often 114 µM), inactives show at the top dose activity change, negative = inhibition, hits mostly inhibitors; AID 504333, 2011; AlphaScreen BAZ2B-H3K14Ac peptide displacement; Bromodomain adjacent to zinc finger domain protein 2B (Homo sapiens), Q9UIF8; further: potency means the concentration at half of the fitted maximal effect; on the % scale 0 is the no-effect control and ±100 the full control effect; nearly all actives have a fitted effect of over 60% in size
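AlphaScreen luminescence quantifies BAZ2B engagement of H3K14Ac peptide; the protein and biotinylated peptide are both at 50 nM final, buffer PBS pH 7.4 with 0.01% Tween-20, all steps at room temperature.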
Sfp PPTase conf: Confirmation qHTS Assay for Inhibitors of Bacillus subtilis Sfp phosphopantetheinyl transferase (PPTase); shares compounds with Sfp inh; Sfp PPTase enzymatic assay, qHTS titration; Potency, µM (series often up to 114 µM), inactives show at the top dose activity change, negative = inhibition, most hits filed as inhibitors; 380 compounds, 79% hits; AID 2701, 2010;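 further: potency means the concentration at half of the fitted maximal effect; plate controls were uninhibited Sfp reaction for no effect and no enzyme control for full effect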
Target sequence (Q9F4F7 whole entry, looked up): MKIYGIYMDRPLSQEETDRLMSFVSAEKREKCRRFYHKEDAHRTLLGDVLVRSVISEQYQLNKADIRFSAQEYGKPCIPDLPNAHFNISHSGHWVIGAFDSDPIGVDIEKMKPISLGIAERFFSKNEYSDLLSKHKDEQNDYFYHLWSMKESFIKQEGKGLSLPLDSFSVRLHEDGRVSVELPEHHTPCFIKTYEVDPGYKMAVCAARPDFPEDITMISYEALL
Sfp PPTase gel: Gel-Based Assay for Inhibitors of Bacillus subtilis Sfp phosphopantetheinyl transferase (PPTase). purified Sfp, gel-based phosphopantetheinylation read-out. AID 2707, 2010. Potency, µM, actives largely listed as inhibitors. shares compounds with Sfp inh. 210 compounds, 20% hits;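 active means potency below 100 µM; inconclusive means dose-dependent response but potency above 100 µM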;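 further: band intensities scaled against SCH202676 control wells before curve fitting; potency is an IC50 for inhibitors of Sfp transfer activity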
L3MBTL1 inh-2: qHTS Assay for the Inhibitors of L3MBTL1: Hit Validation; shares compounds with L3MBTL1 inh-1; Potency, µM, hits mostly inhibitors; L3MBTL1 methyl-lysine binding inhibition, biochemical qHTS; 500 compounds, 91% hits; further: potency means the concentration at half of the fitted maximal effect; nearly all actives have a fitted effect of over 70% in size
L3MBTL1 ctr: qHTS Assay for the Inhibitors of L3MBTL1: Hit Validationin AlphaScreen Counterscreen; 500 tested, under 10 active; shares compounds with L3MBTL1 inh-1; Potency, µM (doses to about 57.1 µM), inactives show at the highest dose activity change, negative = inhibition, hits mostly inhibitors; AlphaScreen counterscreen, signal inhibition; AID 602224, 2012; further: potency means the concentration at half of the fitted maximal effect; 0% is about no effect
JMJD2E inh-1: Inhibitors of Human Jumonji Domain Containing 2E (JMJD2E): 8HQs - Round 1. shares compounds with BAZ2B block. JMJD2E demethylase, FDH-coupled NADH fluorescence. Potency, µM (highest dose often 57 µM), for inactives: at the highest dose activity, negative = inhibition, usual class: inhibitors. 130 compounds, 89% hits. AID 493212, 2011
ME-1 growth: qHTS Assay for Compounds Blocking the Interaction Between CBF-beta and RUNX1 for the Treatment of Acute Myeloid Leukemia: ME-1 cellular proliferation. shares compounds with BAZ2B block. ME-1 cell proliferation, ATP luminescence, 48 h. Potency, µM (doses to about 56.1 µM), without a hit: at the top dose activity change, negative = inhibition, most hits filed as inhibitors. 140 compounds, 20% hits
JMJD2E inh-2: Confirmation qHTS Assay for Inhibitors of Human Jumonji Domain Containing 2E (JMJD2E); shares compounds with JMJD2A Tudor; Recombinant JMJD2E, FDH-coupled NADH fluorescence (FDH is formaldehyde dehydrogenase); Potency, µM (doses to about 56.8 µM), for the others: at the top dose activity change, negative = inhibition, usual class: inhibitors; 140 compounds, 93% hits; AID 2677, 2010
FDH counter: Counterscreen for JMJD2E Inhibitors: qHTS Assay for Inhibitors of Formaldehyde Dehydrogenase (FDH); AID 2680, 2010; 140 compounds, 10% hits; FDH enzyme assay, NADH fluorescence kinetic; Potency, µM (series often up to 56.7 µM), without a hit: at the top dose activity, negative = inhibition, hits mostly inhibitors; shares compounds with JMJD2A Tudor
G9a inh-2: qHTS Assay for Inhibitors of Histone Lysine Methyltransferase G9a: Hit Confirmation. shares compounds with JMJD2A Tudor. G9a H3K9 monomethylation, AlphaScreen, 2 h. Potency, µM, most hits filed as inhibitors. 370 compounds, 89% hits; further: potency means the concentration at half of the fitted maximal effect; nearly all actives have a fitted effect of over 65% in size
The depositor's hits bear a star; i = inactive; u = inconclusive; x = not tested or not shown; ! = a repeat was not active; [ ] = remark or other dose. Unless noted, the call rests on the fitted dose curve; in most records, active means well fitted curve in the direction sought with a large enough effect; inconclusive means small, poorly fitted or top-dose-only effect, or another doubt; inactive means no such curve, though single readings can be large; an effect the other way counts as inactive or inconclusive.

SMILES	HP1b chromo inh	JMJD2A Tudor	L3MBTL1 inh-1	Sfp inh	G9a inh-1	BAZ2B block	others
COC1=CC(=O)O[C@@H](/C=C\c2ccccc2)C1	x	x	x	11.6%	29.4%[21.5 µM]	x
CCOc1ccccc1OCCCCN1CCCC1	u	31.6µM*	28.2µM*	u	u	u	L3MBTL1 inh-2=u;L3MBTL1 ctr=u
Cc1cc(C)n(-c2nc3nonc3nc2Nc2cccc(C)c2C)n1	43.6%	-19.0%	3.1%	7.3%	13.1%[59 µM]	-1.4%
O=C(O)Cn1cc(/C=C2\C(=O)NC(=O)N(c3ccc(Cl)cc3)C2=O)c2ccccc21	29.2%	-20.4%	x	u	u	u
C=CCN1C(=O)NC(=O)/C(=C/c2ccoc2)C1=O	-18.9%	u	22.4µM*	-28.7%	-22.6%[59 µM]	-0.3%	L3MBTL1 inh-2=16.8*;L3MBTL1 ctr=-0.7%
Cc1cccc(N2CCc3c2nc2ccccc2c3N)c1	u	3.16µM*!	-1.5%	28.2µM*	u	u	Sfp PPTase conf=26.4µM*;Sfp PPTase gel=i
O=C(NC(O)C(Cl)(Cl)Cl)NC(O)C(Cl)(Cl)Cl (stereo unspecified)	x	x	x	5.6%	2.2%[12.7 µM]	x
CCN1C[C@]2(COC)CC[C@H](O)[C@@]34[C@@H]5C[C@H]6[C@@H](OC)[C@H]5[C@](O)(C[C@@H]6OC)[C@@](O)([C@@H](OC)[C@H]23)[C@@H]14	x	x	x	19.8%	22.3%[21.5 µM]	x
CC(C)Nc1ccc(Nc2ccccc2)cc1	44.7µM*	50.1µM*	x	8.91µM*	1.58µM*	28.2µM*	Sfp PPTase conf=10.5µM*;Sfp PPTase gel=u
CC(=O)Nc1ccc(CC(=O)N2CCN(Cc3ccccc3)CC2)cc1	4.6%	-9.1%	x	2.1%	-1.7%	-6.4%
CCn1c(O)c(C=NCc2cccs2)c(=O)[nH]c1=O	-3.2%	u	13.8%	23.8%	-1.4%	-4.4%
C[C@H](N)[C@H](O)c1ccc(O)c(O)c1	x	x	x	35.5µM*	1.58µM*	x	Sfp PPTase conf=u;Sfp PPTase gel=74.5µM*
Cc1cc(C=C2C(=O)NC(=S)NC2=O)c(C)n1-c1ccc2c(c1)OCO2	1.6%	u	22.4µM*	44.7µM*	11.2µM*	u	L3MBTL1 inh-2=21.2*;L3MBTL1 ctr=-11.5%
Oc1cccc2cc(N3CCNCC3)cnc12	x	x	x	x	x	x	JMJD2E inh-1=u;JMJD2E inh-2=u;FDH counter=0.0%
COc1ccc(N2CCN(C(CNC(=O)Oc3ccccc3)c3cccnc3)CC2)cc1 (stereo unspecified)	-6.6%	u	-13.2%	14.4%	u	u
CN(C)c1ccc(NC(=O)Oc2ccccc2)cc1	-40.1%	u	x	79.4µM*	1.58µM*	44.7µM*	G9a inh-2=1.42*
CC(C)[C@@]1(NC(=O)[C@H]2CC3c4cccc5[nH]cc(c45)C[C@H]3N(C)C2)O[C@@]2(O)C3CCCN3C(=O)[C@@H](Cc3ccccc3)N2C1=O (stereo partly specified)	x	x	x	79.4µM*!	12.6µM*!	x	ME-1 growth=u
O=C1C2CC=CCC2C(=O)N1SC(Cl)(Cl)Cl (stereo unspecified)	x	x	x	6.31µM*	1.58µM*	x	Sfp PPTase conf=9.37µM*;Sfp PPTase gel=6.17µM*
CC(C)c1cc2c(c(O)c1O)[C@@]1(C(=O)O)CCCC(C)(C)[C@@H]1CC2	x	x	x	1.41µM*	3.55µM*	x	Sfp PPTase conf=2.64µM*;Sfp PPTase gel=i
O=c1c2ccccc2nc(-c2ccco2)n1-c1ccccc1	43.2%	1.9%	-11.4%	6.0%	u	-1.3%
CCCc1cc2c(n1Cc1cccc(Cl)c1)C(C)C1CN(C(=O)c3ccccc3)C(C)(C(=O)OC)C21 (stereo unspecified)	x	x	x	-3.4%	x	x
C=CCN1C(=O)/C(=C/c2cc(C)n(-c3cccnc3)c2C)C(=O)NC1=S	4.1%	-12.5%	-19.7%	-90.6%	u	-38.7%

Source: PubChem (National Center for Advancing Translational Sciences (NCATS))
